An excerpt weighted towards active compounds, which were near 10% of everything screened.
GLS inh: blocks human kidney-isoform glutaminase activity. AID 624170. O94925. 410,000 compounds, 0.21% hits. GLS enzymatic activity, qHTS titration. Potency, µM (titrated, usually from 45.5 µM), for inactives: top-dose activity change, negative = inhibition, actives largely listed as inhibitors; note: % is set by controls: 0 for no effect and ±100 for the full control effect
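Glutamate formation by hKGA was monitored fluorometrically using coupled glutamate oxidase, HRP and Amplex Red. Substrate was added as 1 mM L-glutamine solution; incubation was 30 min at RT after an initial read.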
HP1b chromo inh: blocks HP1-beta chromodomain binding to methylated histone tails | P83916 | AlphaScreen HP1-beta / biotin-H3K9me3 peptide binding | Potency, µM (doses to about 114 µM), for inactives: at the highest dose activity change, negative = inhibition, most hits filed as inhibitors | 390,000 compounds, 0.56% hits | AID 540317; note: nearly all actives have a fitted effect of over 70% in size
Target sequence (P83916 whole entry, looked up): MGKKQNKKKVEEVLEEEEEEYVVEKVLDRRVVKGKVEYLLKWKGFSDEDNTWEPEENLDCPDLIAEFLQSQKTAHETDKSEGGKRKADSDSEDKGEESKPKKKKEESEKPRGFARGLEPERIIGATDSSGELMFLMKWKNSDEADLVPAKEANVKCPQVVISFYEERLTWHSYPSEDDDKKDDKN
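Compound inhibition of the preformed complex between 50 nM HP1-beta and 50 nM biotinylated H3K9me3 peptide was read by AlphaScreen. Buffer was PBS pH 7.4 with 0.01% Tween-20. Incubations ran 30 min at room temperature, with 10 ug/mL donor/acceptor beads.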
JMJD2A Tudor: inhibitors of human JMJD2A Tudor domain | AlphaScreen JMJD2A-Tudor / H3K4me3 peptide binding | Potency, µM (top dose mostly 114 µM), for inactives: top-dose activity change, negative = inhibition, most hits filed as inhibitors | 390,000 compounds, 4.4% hits | AID 504339; note: % is set by controls: 0 for no effect and ±100 for the full control effect; nearly all actives have a fitted effect of over 50% in size
BAZ2B block: BAZ2B (human) inhibition; Q9UIF8; AlphaScreen BAZ2B-H3K14Ac peptide displacement; Potency, µM (highest dose often 114 µM), for the others: at the top dose activity change, negative = inhibition, hits mostly inhibitors; 360,000 compounds, 4.4% hits; note: % is set by controls: 0 for no effect and ±100 for the full control effect; nearly all actives have a fitted effect of over 60% in size
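In this displacement format the biotinylated H3(5-23) peptide acetylated at Lys14 serves as ligand at 50 nM, with BAZ2B at 50 nM in PBS pH 7.4 containing 0.01% Tween-20. Donor and acceptor beads are 10 ug/mL final.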
G9a inh: blocks human histone lysine methyltransferase G9a. Q96KQ7. G9a H3K9 monomethylation, AlphaScreen, 2 h. Potency, µM (top dose mostly 102 µM), inactives show top-dose activity, negative = inhibition, hits mostly inhibitors. 350,000 compounds, 8.8% hits. AID 504332; note: % is set by controls: 0 for no effect and ±100 for the full control effect; nearly all actives have a fitted effect of over 75% in size
Target sequence (Q96KQ7 913-1193 limits assumed): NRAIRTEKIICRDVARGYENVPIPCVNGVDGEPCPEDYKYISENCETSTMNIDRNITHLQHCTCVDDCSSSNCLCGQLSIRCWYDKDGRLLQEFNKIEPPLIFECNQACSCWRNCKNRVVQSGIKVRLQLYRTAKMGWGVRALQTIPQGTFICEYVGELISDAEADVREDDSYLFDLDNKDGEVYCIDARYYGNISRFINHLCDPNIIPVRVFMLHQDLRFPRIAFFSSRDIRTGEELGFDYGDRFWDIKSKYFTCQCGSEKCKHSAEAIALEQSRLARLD
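Compounds were preincubated with 20 nM G9a for 15 min, after which biotinylated H3K9 peptide (500 nM) and SAM (20 uM) started a 2 h room-temperature reaction. Monomethylated product was quantified by antibody-based AlphaScreen chemiluminescence.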
Active calls of the source: *; ? = inconclusive; . = not tested or not shown; [ ] = dose if it differs, or a comment. Calls come from the whole dose curve; as a rule, active = well fitted curve in the direction sought with a large enough effect; inconclusive = small, poorly fitted or top-dose-only effect, or another doubt; inactive = no such curve, though single readings can be large; an effect the other way counts as inactive or inconclusive. Potency is the fitted concentration of half-maximal effect.

SMILES	GLS inh	HP1b chromo inh	JMJD2A Tudor	BAZ2B block	G9a inh
O=C(O)c1ccc(Oc2cc(Oc3ccc(C(=O)O)cc3)cc([N+](=O)[O-])c2)cc1	-4%	10%	-15%	-2%	.
Cc1ccc2sc(N(CCCN(C)C)C(=O)c3ccc(S(=O)(=O)N(C)C4CCCCC4)cc3)nc2c1C	-4%	?	?	?	32µM*
CCOc1ccccc1C(=O)N1CCC(c2nc3ccccc3o2)CC1	-12%	22%	-24%	-7%	-3%[59 µM]
COc1ccc(-c2csc3ncnc(N4CCN(c5cccc(OC)c5)CC4)c23)cc1	1%	-2%	-29%	-20%	.
COc1ccc(-c2cc(C(=O)Nc3sc4c(c3C#N)CCCC4)no2)cc1OC	8%	-8%	2%	-1%	10µM*
COc1ccc(CNC(=O)C2CCN(S(=O)(=O)c3cccc(C(F)(F)F)c3)CC2)cc1	8%	24%	3%	9%	-30%
COc1ccc(C(=O)/C=C/c2ccc(C)cc2)c(OC(=O)c2ccc([N+](=O)[O-])cc2)c1	5%	-12%	-30%	?	?
C#CCOCCOCCOCCNc1nc(N2CCN(C(=O)[C@H]([C@@H](C)O)n3cc(CCCCN)nn3)CC2)nc(N2CCN(C(=O)[C@H]([C@@H](C)CC)n3cc(CCCN=C(N)N)nn3)CC2)n1	-9%	19%	-28%	?	50µM*
CN(C)CCCn1cc(C2=C(c3c[nH]c4ccccc34)C(=O)NC2=O)c2ccccc21	.	.	.	.	14µM*
CC(C)n1cnc2c(=S)nc[nH]c21	-4%	39%	?	50µM*	0.79µM*
COc1cccc(OCc2nc(-c3cccc([N+](=O)[O-])c3)no2)c1	0%	5%	-22%	-19%	10%[59 µM]
Cc1c(Cc2ccc3c(c2)OCO3)sc(NC(=O)c2cccc3ccccc23)c1C(N)=O	-18%	?	?	?	7.1µM*
COc1cnn(-c2ccc(F)cc2)c(=O)c1Br	-4%	28%	-12%	-31%	0%
O=C1S/C(=C\C=C\c2ccco2)C(=O)N1c1ccc(O)cc1	?	?	?	45µM*	40µM*
COc1ccc(NC(=O)CN2C(=O)NC3(CC(C)CC(C)(C)C3)C2=O)cc1S(=O)(=O)N1CCCCC1 (stereo unspecified)	-4%	11%	-32%	-1%	16µM*
CCOc1ccc2[nH]c(=O)c(CN(CCN3CCCC3)C(=S)Nc3ccccc3OCC)cc2c1	6%	44%	-22%	-26%	-25%
COc1ccc(NC(=O)c2ccc(NC(=O)CSc3nccc(=O)[nH]3)cc2)cc1	-3%	-14%	?	56µM*	?
CCCCCC(=O)Nc1ccc(-c2csc(C)n2)cc1	6%	16%	-14%	27%	7%[59 µM]
COc1cc(CN2CCc3ccc(NC(=O)CCc4ccccc4OC)cc3C2)ccc1O	1%	17%	?	-30%	45µM*
COc1ccc(OC)c(N/C(C)=C/C(=O)c2ccncc2)c1	-9%	-5%	?	?	40µM*
O=C(O)C1Cc2ccccc2CN1S(=O)(=O)c1ccc2ccccc2c1 (stereo unspecified)	15%	8%	50µM*	50µM*	7.9µM*
O=C(/C=C/c1cccs1)NC(=S)NNC(=O)c1ccccc1O	-4%	6%	79µM*	?	10µM*
O=C(CN1CCN(Cc2ccccc2)CC1)c1ccccc1	-3%	34%	-16%	-34%	79µM*
N#C/C(=C\c1ccc(OC(=O)c2ccc(Br)s2)cc1)c1nc2ccccc2[nH]1	10%	45%	-33%	?	5%[59 µM]
COc1ccc2c(CC(=O)N(C)CC3COc4ccccc4O3)coc2c1 (stereo unspecified)	1%	8%	-23%	?	?
SMILES	GLS inh	HP1b chromo inh	JMJD2A Tudor	BAZ2B block	G9a inh
COc1cccc(OC)c1-c1nn2c(-c3ccco3)nnc2s1	.	31%	-2%	5%	35µM*
NC(=S)NNc1ccnc2cc(Cl)ccc12	6.3µM*	?	45µM*	50µM*	1µM*
Cc1ccc2nc3c(cc2c1)CN(Cc1ccco1)C(=NCC1CCCO1)S3 (stereo unspecified)	19%	?	56µM*	-9%	?
Cc1ccc(C(=O)C2=C(O)C(=O)N(c3ncccn3)C2c2cccc(Cl)c2)o1 (stereo unspecified)	.	.	.	?	10µM*
CC1(C)CC(=O)C=C(Nc2cccc(C(F)(F)F)c2)C1	0%	31%	9%	.	.
COc1ccc(OC)c(C(=O)NC(CC(N)=O)c2ccc(N3CCC(Cc4ccccc4)CC3)c([N+](=O)[O-])c2)c1 (stereo unspecified)	-11%	-20%	?	45µM*	.
Cc1ccc(C(=O)NCC(=O)OC(C)C(=O)Nc2ccc(N(C)C)cc2)cc1C (stereo unspecified)	-1%	?	?	?	25µM*
COc1cc(NC(=S)NCCCN2CCOCC2)c(OC)cc1NC(=O)c1ccco1	0%	-12%	-32%	-1%	-13%
CCOC(=O)c1ccc(/[N+]([O-])=C/c2ccccc2)cc1	?	?	32µM*	?	-15%[0.501 µM]
COc1ccc(CCNC(=S)Nc2cccc3ccccc23)cc1	-1%	17%	-18%	?	-14%[59 µM]
Cc1ccc(C)c(Oc2cc(NN3CCCCC3)c([N+](=O)[O-])cc2[N+](=O)[O-])c1	13%	-12%	?	?	7.9µM*
COC(=O)C1=C(C)N(Cc2ccc(OC)cc2)C(=O)C1	-2%	22%	-11%	34%	8%[59 µM]
CCC(=O)Nc1nc2nc(-c3ccccc3)cc(=O)n2[nH]1	-6%	-10%	?	-29%	45µM*
CCCCCC(=O)Nc1nc(C)c(-c2csc(Nc3cc(Cl)ccc3OC)n2)s1	4%	?	?	?	?
CN(C)S(=O)(=O)c1cccc(C(=O)NCc2ccco2)c1	-5%	53%	?	-26%	?
CC(C)(C)c1ccc(C(=O)NNC(=S)NCC2CCCO2)cc1 (stereo unspecified)	12%	34%	-8%	-1%	-44%[59 µM]
COc1cccc(CCN2CCC(CNS(=O)(=O)c3cc(-c4cc(C)no4)ccc3OC)CC2)c1	0%	0%	-25%	-25%	19%[59 µM]
CC=CCn1c(SCc2ccccc2)nc2c1c(=O)[nH]c(=O)n2C	-25%	.	.	.	.
Cc1ccccc1C(=O)Nc1cccc(-c2nc3cccnc3s2)c1	-11%	11%	100µM*	?	-60%[59 µM]
Cc1ccc(OCc2n[nH]c(=S)n2Cc2ccccc2)cc1	29%	20%	-28%	-20%	?
COc1ccc(S(=O)(=O)N2CCCN(CC(=O)Nc3ccc(OC)c(Cl)c3)CC2)cc1	13%	44%	-20%	-9%	45µM*
Cc1ccc(CSc2ccc(-c3ccc4c(c3)OCO4)nn2)cc1	-1%	19%	8%	-2%	50µM*
O=C(O)C1CC=CCC1C(=O)NCc1ccccc1 (stereo unspecified)	1%	29%	-9%	-6%	29%[12.7 µM]
C=CC[C@H](CC(=O)N(CCO)Cc1ccccc1)C(=O)N[C@H](COC(=O)[C@@H](CC=C)Cc1ccc(F)cc1)Cc1ccccc1	-6%	37%	-16%	.	.
CC1CN(C(=O)Nc2ccc3c(c2)OCCO3)CC(C)O1 (stereo unspecified)	6%	18%	-15%	0%	22%
COC(=O)C1=C(C)N(Cc2cccnc2)C(=O)C1	-9%	32%	-20%	2%	14µM*

Bioassay records from PubChem BioAssay.
